# Measured values: ChEMBL document CHEMBL3988442, “University of Dundee, Small-Polar-MMV Screening Library” (2021)
# For some assays here: Measured potencies and affinities stand elsewhere.
# Legend:
# Set-up in all cases: scale not given: direction of the effect not stated beside the values
# [1] = target: Protein translocase subunit SecA (Escherichia coli (strain K12)) (UniProt P10408); assay: Assay to Identify E. coli SecA ATPase Inhibitors; format: functional; settings: 30 µM
# [2] = target: T1, Ubiquitin-activating enzyme e1, putative (Leishmania donovani (strain BPK282A1)) (UniProt E9BSI1); assay: Leishmania donovani Ubiquitin Activating Enzyme (LdE1); format: functional; settings: 30 µM
# T1 sequence (whole entry): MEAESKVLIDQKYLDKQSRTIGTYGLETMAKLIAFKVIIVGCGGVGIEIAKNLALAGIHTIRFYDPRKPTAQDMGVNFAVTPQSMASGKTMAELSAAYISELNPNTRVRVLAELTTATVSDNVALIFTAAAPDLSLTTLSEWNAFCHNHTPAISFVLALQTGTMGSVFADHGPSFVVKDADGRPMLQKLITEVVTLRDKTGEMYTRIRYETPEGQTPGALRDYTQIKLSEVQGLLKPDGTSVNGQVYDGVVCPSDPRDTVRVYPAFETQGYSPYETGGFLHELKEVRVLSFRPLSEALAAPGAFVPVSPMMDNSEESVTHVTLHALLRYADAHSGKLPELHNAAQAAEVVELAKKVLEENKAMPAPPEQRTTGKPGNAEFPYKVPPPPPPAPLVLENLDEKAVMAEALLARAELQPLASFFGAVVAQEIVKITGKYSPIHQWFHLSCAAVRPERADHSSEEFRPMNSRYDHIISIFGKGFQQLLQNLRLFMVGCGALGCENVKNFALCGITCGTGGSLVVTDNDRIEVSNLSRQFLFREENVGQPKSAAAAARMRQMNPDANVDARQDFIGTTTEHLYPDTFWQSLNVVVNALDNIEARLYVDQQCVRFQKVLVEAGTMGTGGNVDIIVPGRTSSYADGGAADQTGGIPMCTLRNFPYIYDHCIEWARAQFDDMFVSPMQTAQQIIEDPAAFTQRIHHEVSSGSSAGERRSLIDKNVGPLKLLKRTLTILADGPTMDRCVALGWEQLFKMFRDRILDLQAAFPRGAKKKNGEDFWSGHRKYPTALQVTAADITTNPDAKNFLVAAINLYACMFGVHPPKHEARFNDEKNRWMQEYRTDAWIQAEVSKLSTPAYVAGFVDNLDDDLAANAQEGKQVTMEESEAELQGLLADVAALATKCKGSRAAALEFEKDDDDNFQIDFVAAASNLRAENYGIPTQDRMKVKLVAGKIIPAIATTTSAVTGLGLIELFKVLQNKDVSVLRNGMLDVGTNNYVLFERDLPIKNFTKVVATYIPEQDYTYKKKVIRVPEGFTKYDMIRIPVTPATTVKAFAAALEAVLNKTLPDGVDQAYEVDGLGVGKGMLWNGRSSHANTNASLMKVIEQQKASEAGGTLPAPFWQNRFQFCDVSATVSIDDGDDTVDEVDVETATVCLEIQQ
# [3] = target: AMP-activated protein kinase, AMPK (Homo sapiens) (UniProt P54646+O43741+P54619+Q9UGJ0+Q9Y478+Q13131+Q9UGI9); assay: AMP-dependent Kinase enzyme assay. An in vitro enzyme assay that detects ADP turnover that is directly proportional to AMPK activity. This uses naive AMPK that is activated during the assay with MK-8722; format: functional; settings: 30 µM
# [4] = target: Sialic acid-binding Ig-like lectin 9 (Homo sapiens) (UniProt Q9Y336); assay: Hs-Siglec9 ALPHAscreen SOP 20170721; settings: 10 µM
# Trypanosoma cruzi = assay: Trypanosoma cruzi phosphomannomutase and mannose-1-phosphate guanylyltransferase assay; format: functional; settings: 10 µM
# [5] = target: T2, Arginase-2, mitochondrial (Homo sapiens) (UniProt P78540); assay: in vitro enzyme assay to detect the production of urea directly proportional to the activity of Arginase II; format: functional; settings: 33.3 µM; further: in the data most compounds retested in dose-response had high values
# T2 sequence (whole entry): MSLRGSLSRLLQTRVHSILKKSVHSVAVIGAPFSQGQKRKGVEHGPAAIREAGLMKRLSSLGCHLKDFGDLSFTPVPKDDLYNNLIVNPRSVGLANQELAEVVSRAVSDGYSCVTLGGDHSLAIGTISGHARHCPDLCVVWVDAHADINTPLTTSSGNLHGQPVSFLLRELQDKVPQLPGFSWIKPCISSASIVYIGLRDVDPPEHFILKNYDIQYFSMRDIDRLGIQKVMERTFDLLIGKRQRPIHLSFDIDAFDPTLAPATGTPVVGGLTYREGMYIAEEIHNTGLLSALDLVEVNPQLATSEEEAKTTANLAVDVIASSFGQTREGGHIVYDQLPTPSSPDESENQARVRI
# [6] = target: T3, Proteasome subunit beta (Trypanosoma cruzi) (UniProt O96673); assay: Trypanosoma cruzi proteasome chymotrypsin-like activity (TcProtChymo) assay.; further: in the data most compounds retested in dose-response had high values; format: functional; settings: 9.37 µM
# T3 sequence (whole entry): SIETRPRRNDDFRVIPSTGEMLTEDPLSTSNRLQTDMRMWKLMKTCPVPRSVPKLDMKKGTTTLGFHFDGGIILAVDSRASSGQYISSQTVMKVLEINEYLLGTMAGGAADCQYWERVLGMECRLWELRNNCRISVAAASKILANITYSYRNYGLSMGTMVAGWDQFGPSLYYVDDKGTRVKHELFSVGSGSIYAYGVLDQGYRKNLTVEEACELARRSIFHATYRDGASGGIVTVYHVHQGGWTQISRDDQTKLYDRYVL
# Homo sapiens = species: Homo sapiens; assay: To identify inhibition of the IFN signalling (Jak-Stat) pathway via expression of an eGFP reporter gene under the control of an IFN-stimulated response element (ISRE) containing MxA promoter.; format: functional; settings: 30 µM
# [7] = target: T4, Tyrosyl-tRNA synthetase, putative (Trypanosoma cruzi (strain CL Brener)) (UniProt Q4DSP6); assay: Trypanosoma cruzi tyrosyl tRNA synthetase (TcYRS) _High Tyrosine SOP; format: functional; settings: 30 µM; further: in the data most compounds retested in dose-response had high values
# T4 sequence (whole entry): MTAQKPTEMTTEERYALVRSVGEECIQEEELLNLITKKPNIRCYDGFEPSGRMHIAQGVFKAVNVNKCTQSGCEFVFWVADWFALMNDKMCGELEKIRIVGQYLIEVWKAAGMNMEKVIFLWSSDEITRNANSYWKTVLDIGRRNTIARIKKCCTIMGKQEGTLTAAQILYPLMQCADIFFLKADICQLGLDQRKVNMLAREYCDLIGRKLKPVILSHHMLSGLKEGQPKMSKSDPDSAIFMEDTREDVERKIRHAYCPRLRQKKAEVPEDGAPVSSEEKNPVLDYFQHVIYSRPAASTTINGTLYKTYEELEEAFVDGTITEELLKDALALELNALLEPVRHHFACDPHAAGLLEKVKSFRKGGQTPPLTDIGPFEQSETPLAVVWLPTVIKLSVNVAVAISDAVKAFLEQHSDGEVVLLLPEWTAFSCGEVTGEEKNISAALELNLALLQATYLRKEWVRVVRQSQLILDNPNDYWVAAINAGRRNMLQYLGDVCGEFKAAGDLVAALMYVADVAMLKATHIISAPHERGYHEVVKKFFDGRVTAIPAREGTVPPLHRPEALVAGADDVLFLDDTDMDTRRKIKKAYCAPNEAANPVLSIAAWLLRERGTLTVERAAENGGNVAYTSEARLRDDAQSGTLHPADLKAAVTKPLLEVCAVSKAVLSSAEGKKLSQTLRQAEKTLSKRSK
# [8] = target: T4, Tyrosyl-tRNA synthetase, putative (Trypanosoma cruzi (strain CL Brener)); assay: Trypanosoma cruzi tyrosyl tRNA synthetase (TcYRS) SOP; format: functional; settings: 30 µM
# [9] = target: Chromo domain-containing protein 1 (Saccharomyces cerevisiae (strain ATCC 204508 / S288c) (Baker's yeast)) (UniProt P32657); assay: ScCHD-1 Enzyme Inhibition Assay; format: functional; settings: 30 µM; further: in the data most compounds retested in dose-response had high values
# Chromo domain-containing protein 1 (Saccharomyces cerevisiae (strain ATCC 204508 / S288c) (Baker's yeast)), sequence (P32657 whole entry, the tested form may be a part): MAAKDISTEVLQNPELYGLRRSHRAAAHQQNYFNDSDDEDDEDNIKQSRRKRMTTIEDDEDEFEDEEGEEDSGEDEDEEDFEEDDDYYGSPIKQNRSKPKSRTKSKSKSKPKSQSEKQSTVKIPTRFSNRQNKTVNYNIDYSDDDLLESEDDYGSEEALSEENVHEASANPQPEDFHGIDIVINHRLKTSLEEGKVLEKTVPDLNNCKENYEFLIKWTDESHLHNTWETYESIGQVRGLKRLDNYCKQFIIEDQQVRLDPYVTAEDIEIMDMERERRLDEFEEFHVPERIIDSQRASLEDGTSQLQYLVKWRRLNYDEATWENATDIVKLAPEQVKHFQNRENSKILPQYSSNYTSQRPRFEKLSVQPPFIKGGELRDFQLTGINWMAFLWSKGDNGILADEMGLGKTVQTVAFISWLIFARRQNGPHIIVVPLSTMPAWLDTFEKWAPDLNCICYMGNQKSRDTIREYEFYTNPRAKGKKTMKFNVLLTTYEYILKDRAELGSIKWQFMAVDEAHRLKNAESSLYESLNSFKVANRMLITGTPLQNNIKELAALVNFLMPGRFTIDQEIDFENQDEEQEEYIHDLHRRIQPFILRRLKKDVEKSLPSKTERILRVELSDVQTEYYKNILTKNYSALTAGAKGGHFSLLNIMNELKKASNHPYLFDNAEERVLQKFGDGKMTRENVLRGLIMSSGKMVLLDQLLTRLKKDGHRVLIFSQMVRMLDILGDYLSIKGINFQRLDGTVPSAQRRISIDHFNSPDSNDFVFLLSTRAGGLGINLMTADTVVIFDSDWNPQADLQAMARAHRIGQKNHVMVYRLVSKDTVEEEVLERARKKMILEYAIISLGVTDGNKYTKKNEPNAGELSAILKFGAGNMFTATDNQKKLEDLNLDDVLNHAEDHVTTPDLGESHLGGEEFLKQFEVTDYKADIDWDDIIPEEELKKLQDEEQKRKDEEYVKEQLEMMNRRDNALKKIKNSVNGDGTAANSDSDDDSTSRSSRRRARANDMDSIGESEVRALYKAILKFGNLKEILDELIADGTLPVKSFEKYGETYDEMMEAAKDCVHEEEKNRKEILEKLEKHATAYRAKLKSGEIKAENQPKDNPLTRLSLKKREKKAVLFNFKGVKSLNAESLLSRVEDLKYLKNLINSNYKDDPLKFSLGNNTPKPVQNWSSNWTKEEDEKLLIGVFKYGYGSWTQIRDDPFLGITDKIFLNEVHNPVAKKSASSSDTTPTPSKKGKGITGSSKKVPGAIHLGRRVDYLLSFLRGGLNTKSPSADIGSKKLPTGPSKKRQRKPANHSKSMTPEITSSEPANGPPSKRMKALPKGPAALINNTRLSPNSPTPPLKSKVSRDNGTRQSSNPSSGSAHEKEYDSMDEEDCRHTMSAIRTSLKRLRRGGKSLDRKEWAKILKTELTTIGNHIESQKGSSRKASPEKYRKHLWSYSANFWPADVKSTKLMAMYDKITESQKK
# Protein translocase subunit SecA (Escherichia coli (strain K12)), sequence (P10408 whole entry): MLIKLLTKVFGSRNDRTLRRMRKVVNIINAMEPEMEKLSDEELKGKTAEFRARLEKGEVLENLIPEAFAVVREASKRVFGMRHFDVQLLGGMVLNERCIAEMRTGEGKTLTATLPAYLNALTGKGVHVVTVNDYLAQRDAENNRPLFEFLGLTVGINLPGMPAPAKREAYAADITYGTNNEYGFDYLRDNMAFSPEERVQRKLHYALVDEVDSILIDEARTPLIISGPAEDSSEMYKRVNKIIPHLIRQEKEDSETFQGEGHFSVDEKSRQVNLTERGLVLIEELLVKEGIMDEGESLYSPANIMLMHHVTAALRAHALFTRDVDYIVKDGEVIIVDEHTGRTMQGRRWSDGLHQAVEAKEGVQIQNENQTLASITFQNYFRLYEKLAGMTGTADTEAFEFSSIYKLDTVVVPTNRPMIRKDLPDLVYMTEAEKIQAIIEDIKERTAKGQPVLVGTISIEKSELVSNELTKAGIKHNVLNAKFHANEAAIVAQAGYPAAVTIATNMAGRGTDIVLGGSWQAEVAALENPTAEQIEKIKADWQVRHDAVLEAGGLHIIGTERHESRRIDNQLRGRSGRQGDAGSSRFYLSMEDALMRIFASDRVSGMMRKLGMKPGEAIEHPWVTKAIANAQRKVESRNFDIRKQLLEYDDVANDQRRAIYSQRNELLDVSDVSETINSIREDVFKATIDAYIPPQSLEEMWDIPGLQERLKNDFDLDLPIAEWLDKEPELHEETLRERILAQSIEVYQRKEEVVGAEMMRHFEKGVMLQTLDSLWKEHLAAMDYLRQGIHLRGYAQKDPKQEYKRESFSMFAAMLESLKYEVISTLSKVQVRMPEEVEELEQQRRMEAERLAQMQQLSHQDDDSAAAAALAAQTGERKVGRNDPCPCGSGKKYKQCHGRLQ
# Sialic acid-binding Ig-like lectin 9 (Homo sapiens), sequence (Q9Y336 whole entry): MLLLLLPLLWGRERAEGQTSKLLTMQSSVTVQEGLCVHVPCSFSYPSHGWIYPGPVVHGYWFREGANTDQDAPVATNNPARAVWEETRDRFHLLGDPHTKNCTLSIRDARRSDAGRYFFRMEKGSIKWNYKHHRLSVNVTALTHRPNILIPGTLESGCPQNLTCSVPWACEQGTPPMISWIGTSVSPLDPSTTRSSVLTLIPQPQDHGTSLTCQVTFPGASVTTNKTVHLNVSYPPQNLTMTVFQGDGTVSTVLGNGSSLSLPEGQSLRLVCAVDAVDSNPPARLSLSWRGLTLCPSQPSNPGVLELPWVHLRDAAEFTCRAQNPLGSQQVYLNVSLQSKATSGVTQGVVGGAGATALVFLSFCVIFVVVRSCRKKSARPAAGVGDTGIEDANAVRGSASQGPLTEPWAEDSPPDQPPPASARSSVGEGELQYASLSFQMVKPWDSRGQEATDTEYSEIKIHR
SMILES,Percent Effect [1] [%],Percent Effect [2] [%],Percent Effect [3] [%],Percent Effect [4] [%],Percent Effect (Trypanosoma cruzi) [%],Percent Effect [5] [%],Percent Effect [6] [%],Percent Effect (Homo sapiens) [%],Percent Effect [7] [%],Percent Effect [8] [%],Percent Effect [9] [%]
CNc1nc2c(s1)C(c1c(Cl)cccc1Cl)CC(=O)N2 (configuration not stated),2.52,5.26,-467,4.3,0.682,0,17,4.23,-10.6,-10.4,-2.54
O=C(NCCCN1CCCC1=O)Nc1ccc(Br)cc1Cl,-4.26,-4,3.31,6.15,3.14,-3.7,7.02,8.83,0,2.56,-2.19
O=C(c1cc(Cl)cc(Cl)c1)N1CCN(c2nccs2)CC1,-2.62,13.7,5.26,6.34,0.588,10.4,19.2,0.362,4.3,20,-10.5
O=C(CN(Cc1ccccc1)CC1CCOCC1)Nc1nccs1,-4.59,0,0.406,1.15,-4.17,0.399,4.2,-3.27,6.25,11.1,-0.498
Cc1cc(CN2CCOC(CN(C)C)C2)no1 (configuration not stated),-5.93,5.41,-1.25,0.559,-4.92,1.66,-2.15,14.9,1.98,1.22,6.53
CC(=O)N1CCN(C(=O)c2cnn(-c3ccccc3Cl)c2)CC1,-5.95,21.6,-7.37,17.5,6.32,-8.82,9.19,13.8,8.37,18.5,-9.57
Cc1nc(C2(NCC(=O)NCCc3cccs3)CCCC2)no1,-2.85,7.89,-3.1,0.327,-4.38,-9.47,15.1,6.74,2.13,15.6,-1.92
NC(=O)C1CCN(C(=O)NCc2ccccc2Cn2cncn2)CC1,-3.59,5.41,4.01,0.839,-3.86,0,10.2,1.83,2.65,7.32,-1.94
COc1ccc(C(=O)N2CCC(Nc3ccc(C)nn3)CC2)c(F)c1,-1.36,1.27,3.77,-1.89,-4.21,2.8,12.7,25.4,7.29,-2.53,-10.7
O=C(c1ccc(Cl)o1)N1CCCC(c2cc(C(F)(F)F)[nH]n2)C1 (configuration not stated),-4.11,7.89,8.92,-5.86,-4.95,-0.719,2.45,29.4,3.45,3.7,-2.91
Cc1nc2ccccc2nc1CN1CCCC1c1c(C)nn(C)c1C (configuration not stated),-4.48,1.27,5.44,6.81,5.44,-1.94,2.23,3.07,5.21,17.7,-26.1
Cc1noc(Cl)c1CCC(=O)N1CCC(CC(N)=O)CC1,-6.39,18.4,-6.93,6.68,6.63,-3.96,13.6,10.4,4.43,18.5,-7.5
Cc1ccccc1CS(=O)(=O)CC(=O)NC1CCCCNC1=O (configuration not stated),-5.33,18.2,-2.46,11,4.87,-4.98,8.62,11,4.85,21.9,-8.24
c1ccc(-c2nnc(CNCCn3cccn3)o2)cc1,-3.18,-10.1,1.44,-1.76,1.79,3.04,1.72,-4.79,6.4,8.86,-8.2
Cc1c(C(=O)NC(C)C(C)C)nnn1-c1cccc2c1CCN(C)C2 (configuration not stated),-4.44,10.5,-6.99,3.62,1.85,-17.8,7.19,3.15,3.19,0,-11.2
CCN1CCN(c2ncc(-c3cc(C)no3)c(-c3ccc(C)s3)n2)CC1,-2.83,4.05,7.99,2.04,-5.34,-4.41,2.18,-6.45,6.45,11.7,-15.6
CN(Cc1ccncc1)CC(c1cccs1)N1CCOCC1 (configuration not stated),-5.66,-29.7,-4.64,13.6,8.63,-2.03,5.57,19.6,5.94,13.4,-2.66
Cc1cnn(CCNCC(O)COc2c(C)ccc(C)c2C)c1 (configuration not stated),-5.33,20.2,-11.8,20.1,6.7,-4.56,8.27,-1.01,7.39,21.5,-4.18
CCCc1nc(CN2CCCC(Cn3cncn3)C2)no1 (configuration not stated),-6.43,-1.27,0.957,-0.585,0.718,0.215,2.06,4.36,5.21,15.2,-25.2
CO[C@H]1CN(C(=O)c2ccccn2)[C@@H]2CCCO[C@H]12,-0.127,-2.7,2.92,0.754,-2.25,1.59,17.5,0.992,0,5.13,3.83
Cc1cc(NC(=O)NCCc2cccs2)n(C)n1,0.534,4.17,-1.97,-7.64,-8.65,4.42,23.3,-9.88,0,5.13,-0.833
CC(C)c1nnc2ccc(N3CCC(C(N)=O)CC3)nn12,-7.89,1.33,11.2,0.782,-4.52,-8.63,3.14,-2.58,-1.06,0,-7.68
